Drawing on PubChem BioAssay (NCI), this text covers growth inhibition for 20 compounds.

A short description of assay [1]: NCI Yeast Anticancer Drug Screen. Data for the rad50 strain (AID 155).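 Also: 0% = growth of vehicle-only cultures of the same strain.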 Conditions: S. cerevisiae rad50 strain growth inhibition; at 50.0 µM; stronger effect = higher value. In outline: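 Vehicle-treated cultures provide the reference for the growth inhibition reported for compound-exposed, repair-deficient yeast.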
Assay [2] can be described thus: NCI Yeast Anticancer Drug Screen. Data for the mec2-1 strain (AID 157). Conditions: S. cerevisiae mec2-1 strain, at 50.0 µM, stronger effect = higher value. An outline of the steps:
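Each compound was tested on mec2-1 yeast, a strain altered in DNA damage repair or cell cycle control. Growth inhibition is reported relative to vehicle.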

Assay [3] can be described thus: NCI Yeast Anticancer Drug Screen. Data for the sgs1 mgt1 strain (AID 161).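 Also: 0% = growth of cultures given vehicle only.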 The settings on record: S. cerevisiae sgs1 mgt1 strain, at 50.0 µM, stronger effect = higher value. An outline of the steps:
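Genetically altered yeast, compound exposure, growth inhibition relative to vehicle.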

A short description of assay [4]: NCI Yeast Anticancer Drug Screen. Data for the cln2 rad14 strain (AID 165).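 Also: 0% = growth equal to vehicle treated cultures.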 Conditions: S. cerevisiae cln2 rad14 strain, at 50.0 µM, stronger effect = higher value. An outline of the steps:
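Test compounds were added to cln2 rad14 yeast cultures; inhibition of growth was then determined by comparison with vehicle treatment.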

The nature of assay [5]: NCI Yeast Anticancer Drug Screen. Data for the bub3 strain (AID 167). Conditions: S. cerevisiae bub3 mutant strain, at 50.0 µM, stronger effect = higher value. An outline of the steps: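 Mutant yeast screening strain plus compound; vehicle-treated cultures serve as the 0% inhibition reference.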
Assay [6] is described as follows: NCI Yeast Anticancer Drug Screen. Data for the mlh1 rad18 strain (AID 175). Conditions: S. cerevisiae mlh1 rad18 strain growth inhibition; at 50.0 µM; stronger effect = higher value. An outline of the steps: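 Inhibition values reflect reduced growth of mutant yeast versus vehicle-treated controls following compound exposure; the mutations affect DNA damage repair.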

Compounds without any hit were thinned out: in the full panel of roughly 79,000, 15% have a hit. Values without a mark were called inactive. The source made the active and inactive calls. Rule as the data show it: active = growth inhibition above about 70%; inactive = the rest. Where a SMILES comes first, the peptide text is derived from it.

As for `Cn1cc(C(=O)c2ccccc2)c2ccccc2c1=O`, the growth inhibition is 41.5% in assay [1]; -4.4% in assay [2]; 23.8% in assay [3]; 8.25% in assay [4]; 31.9% in assay [5]; 16.4% in assay [6].

`Cc1cc2c(c3ccccc13)Cc1ccccc1-2`: the growth inhibition is -5.65% in assay [1]; 9.2% in assay [2]; -7% in assay [3]; 7.35% in assay [4]; 15.4% in assay [5]; -13.8% in assay [6].

With `COc1cc(Br)c(C2SCC(=O)N2c2nncs2)cc1OC` (stereo not given), the growth inhibition in assay [1] is 1.55%; in assay [2], 11.3%; in assay [3], 7.9%; in assay [4], 0.7%; in assay [5], -2.15%; in assay [6], 26.6%.

`O=[n+]1c2ccccc2n([O-])c2cn(-c3ccccc3)c(-c3ccccc3)c21`: the growth inhibition in assay [1] is 73.5% (active); in assay [2] it was 67.4%; in assay [3], 88.3% (active); in assay [4], 80.5% (active); in assay [5], 46.9%; in assay [6], 89.2% (active).

`O=C1Nc2cccc3cc(NCC(O)CCCl)cc1c23` (stereo not given): the growth inhibition in assay [1] was 17.4%; in assay [2], 3.1%; in assay [3], 18.2%; in assay [4] it was -5.8%; in assay [5], 14.6%; in assay [6], 20.6%.

Take `C[N+](C)(CCS(=O)(=O)[O-])C1CCCCC1`: the growth inhibition is -6.65% in assay [1]; -8.7% in assay [2]; -8.9% in assay [3]; -23.1% in assay [4]; 6.75% in assay [5]; -12.8% in assay [6].

Regarding `COC(=O)C1=CCOc2c1c(C(=O)OC)nn2C`, the growth inhibition in assay [1] is -4.8%; in assay [2] it was -8.15%; in assay [3], -2.4%; in assay [4] it was 6.1%; in assay [5] it was -11.2%; in assay [6], 24.9%.

Turning to `NC(Cc1ccccc1)C(=O)NCC(=O)NC(Cc1ccccc1)C(=O)NCC(=O)O` (stereo not given) (H-FGFG-OH; configuration not given here), the growth inhibition in assay [1] is -4.35%; in assay [2], -4.15%; in assay [3], -7.95%; in assay [4], -36.4%; in assay [5], -4.7%; in assay [6], 4.2%.

On to `O=[N+]([O-])c1ccc(S(=O)(=O)N/N=C/c2cccc3ccccc23)cc1`, for which the growth inhibition in assay [1] is 6.6%; in assay [2] it was -1.25%; in assay [3], 17.1%; in assay [4] it was -15.8%; in assay [5] it was -0.3%; in assay [6], 19.8%.

In the case of `CC(NC(C)c1ccccc1)c1ccccc1` (stereo not given), the growth inhibition in assay [1] is 6.05%; in assay [2] it was 0.05%; in assay [3], -5.6%; in assay [4], -7.3%; in assay [5] it was 3.3%; in assay [6], -1.35%.

Take `N#Cc1cccc(N(C(=O)c2ccccc2)c2ccccc2)n1`: the growth inhibition in assay [1] was 4.35%; in assay [2], 7.9%; in assay [3], -4.5%; in assay [4] it was 0.1%; in assay [5], 41%; in assay [6], 24.9%.

On to `CC(=O)c1cc([N+](=O)[O-])c(N)s1`, for which the growth inhibition was 7.35% in assay [1]; -3.2% in assay [2]; -13.2% in assay [3]; 5.25% in assay [4]; -4.15% in assay [5]; -3.8% in assay [6].

`CCCCCC(=O)N1CCOCC1`: the growth inhibition is 11.2% in assay [1]; 10.8% in assay [2]; 5.6% in assay [3]; -6.35% in assay [4]; -21.4% in assay [5]; 9% in assay [6].

Turning to `CC1(C)C/C(=C/c2ccccc2)C(=O)O1`, the growth inhibition in assay [1] is -14.6%; in assay [2] it was -6.95%; in assay [3], -3.45%; in assay [4] it was -31.5%; in assay [5], -4.05%; in assay [6] it was -19.3%.

In the case of `O=C(O)C=C1CCCCC1`, the growth inhibition in assay [1] is 4.35%; in assay [2], -4.2%; in assay [3], 20%; in assay [4], 10.4%; in assay [5], 11.9%; in assay [6], -1.1%.

Regarding `O=C(Nc1ccccc1C(=O)NCc1ccccc1)/C(=C/c1ccccc1)NC(=O)c1ccccc1`, the growth inhibition is 7.25% in assay [1]; 6.9% in assay [2]; -0.95% in assay [3]; 4.05% in assay [4]; 6.8% in assay [5]; -34.7% in assay [6].

`CC(=O)OCc1cn(S(=O)(=O)c2ccc(C)cc2)cn1`: the growth inhibition is 17.9% in assay [1]; -2.45% in assay [2]; 19.1% in assay [3]; -2.65% in assay [4]; 11.6% in assay [5]; -51.9% in assay [6].

Consider `Fc1ccc(Cl)c(-c2nc3ccccc3[nH]2)c1`, for which the growth inhibition was 14.2% in assay [1]; 15.4% in assay [2]; 2.85% in assay [3]; 2.35% in assay [4]; -1.5% in assay [5]; 47.3% in assay [6].

With `COc1ccc(C=Nc2ccc(O)cc2)cc1`, the growth inhibition in assay [1] was 5.45%; in assay [2], -2.3%; in assay [3], -8.35%; in assay [4], 34.1%; in assay [5] it was -22.6%; in assay [6] it was -13.9%.

Turning to `CCC(CC)CC1CCCCC1O` (stereo not given), the growth inhibition in assay [1] was -30.7%; in assay [2], -44%; in assay [3] it was -46.9%; in assay [4], -17.2%; in assay [5] it was -48.7%; in assay [6], -11.9%.
